# Compounds with a hit are over-represented: about 2% of the library has one in this group of screens.
# ID4 binder = binders of human ID4 protein. small molecule microarray, Flag-ID4 binding, fluorescence F/B. calls only. P47928. hit rate 1.2% among 31,000; call rule not given here;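 note: a binder raises fluorescence above local background on the spot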
# Target sequence (P47928 whole entry, looked up): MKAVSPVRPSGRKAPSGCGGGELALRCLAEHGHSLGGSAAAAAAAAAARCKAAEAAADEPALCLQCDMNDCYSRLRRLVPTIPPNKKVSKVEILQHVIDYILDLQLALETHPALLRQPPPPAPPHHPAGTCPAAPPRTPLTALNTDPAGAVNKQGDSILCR
# p53 PUMA act = restores mutant p53 pathway signaling in SW480 cells. SW480 PUMA-promoter luciferase, p53 mutant reactivation. activation, % at 9.98 µM. hit rate 1.5% among 28,000. AID 624151; in the data active = activation above about 52%; inconclusive = no clear call, values can overlap the other calls
# STK33 kin inh = inhibitors of human STK33 kinase; hit rate 0.44% among 27,000; inhibition, % at 12.5 µM; ADP-Glo luminescence, MBP substrate; AID 2322; Q9BYT3; in the data active = inhibition above about 20%; inconclusive = no clear call, values can overlap the other calls
# The depositor's hits bear a star; i = inactive; ? = inconclusive; nt = not tested or not shown; + = active, no number.
SMILES,ID4 binder,p53 PUMA act,STK33 kin inh
O=S(=O)(N[C@@H]1CCCN(Cc2cccc(OCCO)c2)C1)c1ccc(-c2ccccc2)cc1,i,nt,-0.9
C[C@@H]1CN([C@@H](C)CO)C(=O)CCCn2nncc2CO[C@H]1CN(C)CC1CCCCC1,+,nt,1.5
CCOc1ccccc1Nc1nc(N)nc(CSc2nccc(C)n2)n1,i,16.3,2.7
Clc1ccc(SCc2csc(-c3ccsc3)n2)cc1,i,60.8*,nt
CCOC(=O)c1ccc(COC(=O)c2cc3ccccc3cc2O)o1,i,-1.9,0.0
COc1ccc(NC(=O)c2ccc3c(=O)n(Cc4ccco4)c(=S)[nH]c3c2)cc1OC,nt,nt,6.8
O=C1O[C@@H](c2ccccc2)[C@@H](c2ccccc2)N2[C@@H](c3ccc(OCCO)cc3)[C@]3(C(=O)Nc4ccc(C#CC5=CCCCC5)cc43)[C@@H](C(=O)N3CCCCCCC3)[C@H]12,i,nt,20.7*
COc1ccc(/C=C2\Oc3cc(O)cc(O)c3C2=O)cc1O,i,2.9,31.4*
Cn1c2ccccc2c2c3c(c4c5ccccc5n(CCC#N)c4c21)CNC3=O,nt,-52.6,109.2*
COC(=O)c1c(NC(=S)NCc2cc(C)n(C)n2)sc2c1CCCCCC2,i,9.0,-0.1
Cc1cc(C)c2oc(-c3ccc(C)c(NC(=O)COc4ccc(Cl)cc4)c3)nc2c1,i,-9.9,-1.9
C[C@H]1CN([C@@H](C)CO)C(=O)c2cc(-c3cccnc3)cnc2O[C@@H]1CN(C)C,+,nt,nt
C[C@@H]1CCCCO[C@H](CN(C)C(=O)Cc2ccccc2)[C@H](C)CN([C@@H](C)CO)C(=O)c2cc(NC(=O)c3ccncc3)ccc2O1,i,-3.5,nt
COc1c(C=O)c(O)cc2c1C(=O)c1ccccc1C2=O,i,-7.3,84.5*
COc1cc2oc(-c3ccccc3)cc(=O)c2c(O)c1OC,i,3.2,9.2
O=S(=O)(N[C@@H]1CCCN(Cc2ccc(OCCO)cc2)C1)c1ccc2ccccc2c1,i,nt,nt
N#CCCCN1C(=O)C(O)(CC(=O)c2ccc(Br)s2)c2ccccc21 (stereo unspecified),+,-5.8,-1.5
COC(=O)c1c(NC(=O)CSc2nnc3ccccn23)sc(C)c1C,+,4.7,-1.6
CC1(C)CC(=O)C2=C(C1)N(CC1CCCO1)C(=O)C2(NC(=O)c1ccccc1)C(F)(F)F (stereo unspecified),i,-2.7,0.2
C[C@@H]1CN([C@H](C)CO)C(=O)c2cc(-c3cccnc3)cnc2O[C@H]1CN(C)C,i,nt,nt
CCN(CC(=O)Nc1cccc([N+](=O)[O-])c1)S(=O)(=O)c1ccc(C)cc1,i,5.6,0.9
C=C(Oc1cccc(C(=O)O)c1)C(=O)O,i,4.9,0.0
Cc1cccc(-c2nc3cc(NC(=O)COc4ccc([N+](=O)[O-])cc4)ccc3o2)c1,i,12.4,2.3
O=C1O[C@H](c2ccccc2)[C@H](c2ccccc2)N2[C@H]1[C@@H](C(=O)N1CCN(c3ncccn3)CC1)[C@]1(C(=O)Nc3ccc(C#CC4(O)CCCCCC4)cc31)[C@H]2c1ccccc1OCCO,nt,nt,8.6
COC1OC2c3cc4c(cc3CCN(C)C2c2ccc3c(c21)OCO3)OCO4 (stereo unspecified),i,6.9,-2.4
SMILES,ID4 binder,p53 PUMA act,STK33 kin inh
Cc1ccc(OCCCn2c(CO)nc3ccccc32)cc1,i,63.0*,-0.9
COC(=O)c1ccccc1NC(=O)CSc1nnc(-c2ccc(Cl)cc2)o1,i,19.7,5.0
CC(O)c1cc(-c2ccc(Cl)cc2Cl)no1 (stereo unspecified),i,112.9*,nt
O=S(=O)(N[C@@H]1CCCN(Cc2cccc(OCCO)c2)C1)c1cccc(F)c1,+,nt,1.2
c1cncc(-c2nn3c(C4COc5ccccc5O4)nnc3s2)c1 (stereo unspecified),i,2.9,-2.9
Cc1cc(OCC(=O)Nc2cccnc2)ccc1[N+](=O)[O-],i,47.9,-0.5
COc1c(OC)c(O)c2c(=O)cc(-c3ccc(O)cc3)oc2c1OC,i,16.2,29.3*
COc1ccc(-c2nnc(SCC(=O)NC(C)(C)C)n2-c2ccccc2)cc1,i,3.1,0.3
CC(O)c1nc2ccccc2n1CCOc1ccc(Br)cc1 (stereo unspecified),i,-4.0,0.3
CCOC(=O)[C@H](CCc1ccccc1)N[C@H](C)C(=O)N1C2CCCCC2C[C@H]1C(=O)O (stereo partly specified),i,nt,-0.3
O=C(Nc1sc2c(c1C(=O)NCc1ccco1)CCC2)c1sc2ccccc2c1Cl,i,41.5,-3.2
CN1CCN(C(=O)c2nc3ccc(Cl)cc3[nH]2)CC1,i,56.7*,nt
CC(NS(=O)(=O)c1ccc(F)cc1)C(=O)Nc1cc(Cl)ccc1Oc1ccccc1 (stereo unspecified),i,-11.5,0.9
COC(=O)c1ccccc1NC(=O)CSc1nnnn1-c1cccc2ccccc12,i,10.3,-2.2
CCc1c(O)nc(SCC(=O)Nc2ccc(C(C)=O)cc2)[nH]c1=O,+,11.0,-2.2
COc1ccc(C2CC(=O)Oc3cc(O)cc(O)c32)cc1 (stereo unspecified),i,-1.7,0.0
O=C(COc1ccc(Cl)cc1Cl)Nc1cccc(-c2nnc(-c3ccccc3)o2)c1,i,38.7,8.1
COc1cc(NC(=O)CCN2C(=O)c3ccccc3C2=O)cc(OC)c1,i,16.3,1.2
COC(=O)COc1ccc(NC(=O)c2ccc([N+](=O)[O-])c(C)c2)cc1,i,-12.7,0.9
O=C(CCN1C(=O)c2ccccc2C1=O)Nc1ccc(-c2nc3ccccc3o2)cc1,i,33.8,-0.2
CCCn1c2ccccc2c2nnc(SCCN3CCCCC3)nc21,+,3.0,-3.7
CSc1cccc(NC(=O)CSc2nnc(-c3ccc(Br)cc3)o2)c1,i,48.4,-0.5
C[C@H](CO)N1C[C@H](C)[C@@H](CN(C)C)Oc2ncc(-c3ccncc3)cc2C1=O,i,-1.2,nt
Cc1ccc(C2=NNC(=O)C(c3cn(CCC#N)c4ccccc34)C2)cc1 (stereo unspecified),i,-15.7,6.3
CNC[C@H]1Oc2ccc(NC(=O)Cc3ccccc3)cc2CC(=O)N([C@H](C)CO)C[C@@H]1C,+,-5.5,nt
SMILES,ID4 binder,p53 PUMA act,STK33 kin inh
C[C@@H]1CCCCO[C@@H](CN(C)Cc2ccncc2)[C@H](C)CN([C@H](C)CO)C(=O)c2cc(NC(=O)Nc3ccccc3)ccc2O1,+,-9.6,nt
Cc1ccc(NC(=O)c2cc(=O)[nH]c(=O)[nH]2)cc1,nt,nt,1.4
O=C(CCN1C(=O)c2ccccc2C1=O)Nc1ccc(-c2nc3ccccc3[nH]2)cc1,i,19.9,6.5
CNC[C@H]1Oc2ccc(NS(=O)(=O)c3ccccc3)cc2CC(=O)N([C@@H](C)CO)C[C@@H]1C,i,2.1,0.3
COc1ccc(NC(=O)CSc2nc3c(c(C(F)(F)F)n2)CCCC3)c([N+](=O)[O-])c1,i,9.8,1.9
CNC[C@H]1Oc2ccc(NS(C)(=O)=O)cc2CC(=O)N([C@H](C)CO)C[C@H]1C,i,-6.9,-3.4
O=C(CN1C(=O)c2ccccc2C1=O)Nc1ccc(-c2nc3ccccc3o2)cc1,i,28.0,8.9
Cc1nc(SCC(=O)Nc2ccc(Br)cc2)n[nH]1,i,-37.7,-3.8
O=C(COc1ccccc1)Nc1ccc2oc(-c3ccc(Cl)cc3Cl)nc2c1,i,0.1,-0.7

# From PubChem
